# From PubChem BioAssay AID1460 (National Center for Advancing Translational Sciences (NCATS), 2008)
# About 5,800 (2.1%) of roughly 270,000 compounds were called active. About 16% were inconclusive and are not listed. The call rests on the fitted dose curve; in most records, active means well fitted inhibition curve with a large enough effect; inconclusive means small, poorly fitted or top-dose-only effect; inactive means flat fitted curve, though single readings scatter. What follows is part of a selection rich in actives, with near analogues and random picks from the rest. More than one record can exist for a structure, and the calls need not agree.
# Target: Microtubule-associated protein tau (Homo sapiens) (UniProt P10636)
# Experiment: qHTS for Inhibitors of Tau Fibril Formation, Thioflavin T Binding; further: nearly all actives have a fitted effect of over 55% in size
# Conditions: recombinant tau K18 P301L (four-repeat tau fragment), heparin-induced fibrillization, ThT fluorescence; series mostly up to 57.4 µM; activity, negative = inhibition: at the top concentration
# Excerpt: NIH Molecular Libraries Probe Production Network [MLPCN]
# NIH Chemical Genomics Center [NCGC]
# Assay Provider: Carlo Ballatore, University of Pennsylvania
# The microtubule-associated protein tau is an abundant protein in the axons of neurons that stabilizes microtubules. With its ability to modulate microtubule dynamics, tau contributes directly or indirectly, to key structural and regulatory cellular functions. Particularly important is the influence tau exerts on axonal transport, which allows signaling molecules, trophic factors and other essential cellular constituents to travel along the axons. Under pathological conditions, tau becomes sequestered into insoluble aggregates called neurofibrillary tangles. This phenomenon is believed to have pathological consequences by promoting axonal transport deficits that ultimately lead to synaptic dysfunction and neuronal loss. To identify inhibitors of tau aggregation, a heparin-induced tau fibril formation assay was used that employed a recombinantly expressed fragment of tau, K18 (Q242-E372), bearing a P301L mutation (Gustke et al. 1994; Hong et al. 1998). This assay monitors tau fibrillization by Thioflavin T (ThT) fluorescence.
# Gustke, N., B. Trinczek, et al. (1994). "Domains of tau protein and interactions with microtubules." Biochemistry 33(32): 9511-22.
# Hong, M., V. Zhukareva, et al. (1998).
# Li, W. and V. M. Lee (2006).
# von Bergen, M., S. Barghorn, et al. (2001). "Mutations of tau protein in frontotemporal dementia promote aggregation of paired helical filaments by enhancing local beta-structure." J Biol Chem 276(51): 48165-74.
# NCGC Assay Protocol Summary:
# For screening, 2 uL/well human K18 P301L (15 uM unlabeled and 0.24 uM Alexa 594-labeled tau, final concentrations) in reagent buffer (100 mM sodium acetate pH 7) was dispensed into black solid 1536-well plates (Grenier) using a solenoid-based dispenser. Following transfer of 23 nL compound or DMSO vehicle by a pin tool, 2 uL/well heparin (20 uM final concentration) in reagent buffer was added and the plate centrifuged 15 s at 1000 RPM. Plates were incubated 6 hr at 37 C and then 1 uL/well ThT (30 uM final concentration) was added. After a 1 hr ambient incubation, the plates were read by an Envision (Perkin Elmer) to monitor ThT fluorescence (450/8 nm excitation and 510/23 nm emission).
# Keywords: NIH Roadmap, MLPCN, MLI, MLSMR, NCGC, qHTS, tau, tauopathies, Alzheimer's disease, fibril, neurodegeneration, aggregation
# On the % scale 0 is the no-effect control and ±100 the full control effect; potency means the concentration at half of the fitted maximal effect.
# Chain of Microtubule-associated protein tau (Homo sapiens) (P10636 561-689 P618L limits assumed): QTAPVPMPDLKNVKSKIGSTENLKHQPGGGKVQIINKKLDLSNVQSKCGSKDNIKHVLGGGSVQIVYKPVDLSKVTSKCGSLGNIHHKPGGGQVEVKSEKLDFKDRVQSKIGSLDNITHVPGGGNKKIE
Compound,"activity, negative = inhibition",Potency
O=C(Nc1cccc2ncccc12)c1ccc(-c2ccc(Cl)cc2Cl)o1,-12.8% (inactive),–
O=S(=O)(NCCc1nnc2ccc(SCc3ccc(Cl)cc3Cl)nn12)c1ccccc1,-9.95% (inactive),–
COc1cccc(CNCc2c(C(=O)O)n(Cc3ccc(C)cc3)c3cc(C)ccc23)c1OC,-6.73% (inactive),–
Cc1c(/C=N/N2C(=O)C3C4C=CC(C4)C3C2=O)c2ccccc2n1C (configuration not stated),-16.2% (inactive),–
COc1ccc(OC)c(NC(=O)CSC2=Nc3ccccc3C3=NC(CC(=O)NCc4ccc(F)cc4)C(=O)N23)c1 (configuration not stated),-12.4% (inactive),–
CC[C@@H]1Cc2cc(O)ccc2C2=C1c1ccc(O)cc1C[C@H]2CC,–,17.8 µM (active)
COc1ccc(OC)c(CNC(=O)c2c3c(nc4ccccc24)C(=O)N(C2CCCCC2)C3)c1,8.16% (inactive),–
CSc1ncc(C(=O)NCc2ccccc2Cl)c(C(F)(F)F)n1,-7.7% (inactive),–
Cc1ccc(C(=O)Nc2c(C(=O)NC(C)(C)C)oc3ccccc23)cc1,-0.42% (inactive),–
CCOc1ccc(CNC(=O)c2cc(-c3ccc(Cl)s3)nc3ccccc23)cc1,4.88% (inactive),–
Cc1nc2nc(SCC(=O)NC3CCC(C)CC3)nn2c(C)c1Cc1ccccc1Cl (configuration not stated),-13.3% (inactive),–
Cc1cccc(-n2c(=O)c3c(c4cc(C)ccc4n3C)n(CC(=O)Nc3ccccc3Cl)c2=O)c1,7.44% (inactive),–
CCOC(=O)c1c(NC(=O)c2ccc(S(=O)(=O)N3CCCC(C)C3)cc2)sc2c1CCN(C(C)C)C2 (configuration not stated),-15.9% (inactive),–
Cc1cccc(C(=O)N2CCc3cc(CNC(=O)Cc4ccc(F)cc4)ccc32)c1,-7.2% (inactive),–
O=C(Nc1ccc(F)cc1F)c1ccc2c(=O)n3c(nc2c1)CCCCC3,-11.2% (inactive),–
Brc1ccc(-c2csc(N/N=C/c3ccc4c(c3)OCO4)n2)cc1,–,4.47 µM (active)
CC(=O)NC(Cc1ccccc1)C(=O)NC1CCN(c2ncccc2[N+](=O)[O-])CC1 (configuration not stated),2.41% (inactive),–
CCN1C(=O)/C(=C\N2CCN(c3ccccc3)CC2)SC1=S,-10.5% (inactive),–
CCc1ccc(CNCc2c(C(=O)O)n(Cc3ccc(F)cc3Cl)c3cc(OC)ccc23)cc1,-12.6% (inactive),–
COc1cccc(NC(=O)CSC2=Nc3ccccc3C3=NC(CC(=O)NC4CCCCC4)C(=O)N23)c1 (configuration not stated),-7.37% (inactive),–
COc1ccccc1-c1nc(SC)n[nH]1,3.07% (inactive),–

Compound,"activity, negative = inhibition",Potency
O=C(NCc1cccnc1)C(=O)NCC(c1cccnc1)N1CCN(c2ccccc2)CC1 (configuration not stated),-1.85% (inactive),–
CNc1ccc(SC#N)cc1,–,12.6 µM (active)
CC(C)CCNC(=O)CSc1nc2ccccc2nc1Cc1ccc(Cl)cc1,5.97% (inactive),–
COc1cccc(-c2cc(C(=O)Nc3ccc(C)cc3)[nH]n2)c1,16.5% (inactive),–
CCOC(=O)c1sc(=S)n2c1[nH]c(=O)c1ccc(C(=O)OC)cc12,–,7.08 µM (active)
COc1cc(OC)c(NC(=O)Cc2ccc(-n3c(C)nc4cccnc43)cc2)cc1Cl,-1.35% (inactive),–
Cc1n[nH]c(=O)nc1N/N=C/c1cccs1,-16.7% (inactive),–
COc1cc(/C=N\NC(=O)c2nonc2N)c(OC)cc1Br,-11.8% (inactive),–
CCn1c(-c2cc(OC)ccc2OC)csc1=Nc1c(C)n(C)n(-c2ccccc2)c1=O,-0.49% (inactive),–
COc1cccc(NC(=O)N(Cc2cn(C)c3ccccc23)C2CCCCCC2)c1,-18.6% (inactive),–
Cc1ccc(N2NC(=O)/C(=C/C=C/c3ccco3)C2=O)cc1C,–,10 µM (active)
Cc1ccc(NC(=O)C(=O)NCC(c2cccnc2)N2CCOCC2)cc1 (configuration not stated),-11.6% (inactive),–
CCOC(=O)C1CCC(CN(Cc2ccc(OC)cc2)S(=O)(=O)c2ccc(F)c(C(=O)Nc3cc(C)ccc3C)c2)CC1 (configuration not stated),-2.42% (inactive),–
CC1(OC(=O)CCc2ccccc2)C(=O)C=C2C=C(c3ccc(C#N)cc3)N(CCc3ccccn3)C=C2C1=O (configuration not stated),5.29% [at 11.5 µM] (inactive),28.2 µM (active)
CCOc1ccc(NCCC(=O)c2ccc3c(c2)OCO3)cc1,–,15.8 µM (active)
O=C(NC1CC(=O)N(c2ccccc2)C1)c1ccco1 (configuration not stated),4.55% (inactive),–
COC(=O)c1cc2occc2n1Cc1nc(-c2ccc(C)cc2)oc1C,7.52% (inactive),–
Cc1cc(C)c([N+](=O)[O-])cc1-c1ccc(/C=N/NC(=O)c2nonc2N)o1,–,5.01 µM (active)
CCCCC(C(=O)OCC(=O)c1ccc(OC)cc1)N1C(=O)c2ccccc2C1=O (configuration not stated),-3.63% (inactive),–
O=C(Nc1ccccc1)Nc1ccccc1C(=O)NCc1ccco1,-5.07% (inactive),–
Cc1nc2ccccc2nc(=O)c1NNc1ccc([N+](=O)[O-])cc1,–,11.2 µM (active)

Compound,"activity, negative = inhibition",Potency
CC(C)CCN(C(=O)Nc1ccc(Cl)c(Cl)c1)C(C)c1cccs1 (configuration not stated),-0.0803% (inactive),–
CCC(Sc1nc2n[nH]c(C)c2c(=N)n1-c1ccccc1Cl)C(=O)N(CC)CC (configuration not stated),-9.58% (inactive),–
Cc1ccc(Cl)cc1N1CCN(C(=O)c2cccn3c(=O)c4cc(Cl)ccc4nc23)CC1,1.52% (inactive),–
CCc1ccc(NC(=O)c2nn(-c3ccc(C)cc3)c(=O)n(C)c2=O)cc1,-10.4% (inactive),–
CCOc1ccccc1/C=c1\sc2nc(-c3ccco3)nn2c1=O,–,22.4 µM (active)
CCOc1ccccc1C(=O)NCC(c1ccc(N(C)C)cc1)N1CCCC1 (configuration not stated),5.21% (inactive),–
CCN1/C(=C/c2ccc3ccc(C)cc3[n+]2CC)Sc2ccccc21,-14.4% (inactive),–
CCCCC1=CC2=CC(=O)C(C)(OC(=O)CC)C(=O)C2=CN1CCCOC(C)C (configuration not stated),0.166% [at 11.5 µM] (inactive),–
C=CS(=O)c1sc(Cl)c(N2CCOCC2)c1[N+](=O)[O-] (configuration not stated),–,8.91 µM (active)
O=C(Nc1ccc(Oc2ccccc2)cc1)C1CCN(S(=O)(=O)c2ccc(Cl)cc2)CC1,-5.75% (inactive),–
COc1ccc(C(=O)Cc2cnn(-c3ccccc3)c2)c(O)c1,-15.8% (inactive),–
CN1/C(=C\C(=O)c2oc3ccccc3c2N)C(C)(C)c2ccccc21,-9.9% (inactive),–
Fc1cc(F)c2nc(Nc3nc4c(F)cccc4s3)sc2c1,4.52% (inactive),–
O=C1C(c2ccccn2)=[N+]([O-])c2ccccc21,–,3.98 µM (active)
COc1ccc(-n2c(SCC(=O)Nc3ccc(Cl)c(C)c3)nc3n[nH]c(C)c3c2=N)cc1,-6.68% (inactive),–
Cc1ccccc1CNC(=O)CCCn1nc(C)c2sc3ccccc3c2c1=O,11.6% (inactive),–
CCOC(=O)c1c(S(=O)(=O)N2CCC(C(=O)NCc3ccccc3OC)CC2)c(C)n(C)c1C,7.16% (inactive),–
Cc1ccc2cccc(NC(=O)C(C)Oc3ccc(C)c(C)c3)c2n1 (configuration not stated),6.23% (inactive),–
CN(Cc1ccco1)S(=O)(=O)c1nnc(NC(=O)c2ccccc2)s1,-2.1% (inactive),–
